Assay outcomes: PubChem, National Center for Advancing Translational Sciences (NCATS)
Shown are actives, neighbours in structure and some others; about 4.7% of the full set was active somewhere.
D1 agonist – activates the human D1 dopamine receptor | actives 1% (n = 360,000) | activation, % at 2 µM | AID 504660 | HEK293 T-REx D1 cells, calcium flux, agonist mode | P21728; further: 0% is about no effect
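Agonism was scored from calcium flux recorded over 180 s (1 read/s) after pintool compound addition, following a 10-cycle baseline. Cells were inducible force-coupled HEK293 TREx D1, plated overnight at 30 C and loaded with no-wash calcium dye.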
D1 PAM – enhances dopamine response at the human D1 receptor; actives 0.036% (n = 360,000); potentiation, % at 10 µM; HEK293 TREx D1 cells, calcium flux, dopamine EC20 potentiation; AID 504651; in the data active means potentiation above about 30%; further: 0% is about no effect
TRHR agonist – agonists of human TRH receptor | TRHR cells, calcium flux fluo-8, FDSS agonist mode | activation, % at 2 µM | actives 0.18% (n = 360,000); further: 0% is about no effect
Target sequence (P34981 whole entry, looked up): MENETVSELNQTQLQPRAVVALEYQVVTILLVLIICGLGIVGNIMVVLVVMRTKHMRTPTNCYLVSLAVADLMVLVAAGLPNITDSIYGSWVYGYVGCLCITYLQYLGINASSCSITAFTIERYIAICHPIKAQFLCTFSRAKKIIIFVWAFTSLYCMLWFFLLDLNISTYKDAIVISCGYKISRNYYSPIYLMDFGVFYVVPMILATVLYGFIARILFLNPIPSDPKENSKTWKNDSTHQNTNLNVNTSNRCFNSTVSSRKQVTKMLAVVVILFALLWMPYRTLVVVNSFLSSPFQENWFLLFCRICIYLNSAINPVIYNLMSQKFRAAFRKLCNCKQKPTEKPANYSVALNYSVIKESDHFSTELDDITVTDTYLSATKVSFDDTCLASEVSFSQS
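Agonist-mode FDSS calcium read (Ex 480/Em 530, 1 s cycles) in 1536-well TRHR cells with fluo-8 dye, after 10-cycle baseline and 23 nL compound addition; TRH at EC20 (10 nM final) added afterwards for the enhancer phase.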
TRHR enhancer – TRH receptor (human) allosteric enhancement | P34981 | TRHR cells, fluo-8 calcium fluorescence, EC20 TRH enhancement | enhancement, % at 2 µM | actives 0.66% (n = 360,000); in the data active means enhancement above about 30%; further: 0% is about no effect
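Enhancer read-out: after compound pinning and an initial kinetic agonist-mode read, an EC20 of TRH (10 nM final) was injected and fluo-8 calcium signal (Ex 480/Em 530) followed at 1 s/cycle for 100 cycles in TRHR-expressing cells.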
D1 antagonist – blocks dopamine activation of the human D1 receptor. actives 3.2% (n = 360,000). P21728. AID 504652. activity change, negative = inhibition, % at 10 µM. HEK293 TREx D1 cells, calcium flux, dopamine EC80; hits give low values; in the data active means activity change below about -30%; further: on the % scale 0 is the no-effect control and ±100 the full control effect
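Using tetracycline-induced force-coupled D1 Hek293 cells and a calcium dye, signals were followed for 180 s after compound, then for 180 s after EC80 dopamine, to detect inhibitors.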
Starred values were filed as active, the others as inactive; nt = no result shown; ! = repeats disagree. Unless noted, no stated cut-off is given here; in the data, active means activation above about 30%; inactive means the rest.

SMILES	D1 agonist	D1 PAM	TRHR agonist	TRHR enhancer	D1 antagonist
O=C(c1ccccc1)N1N=C(c2ccccc2)CC1c1ccccc1O (centres undefined)	3	-5	-1	7	31
CCN(CC)S(=O)(=O)c1ccc(C(=O)Nc2nc3ccc(Cl)cc3s2)cc1	6	0	1	1	5
CCOC(=O)c1cc2c(=O)n3ccccc3nc2n(CC2CCCO2)c1=NC(=O)c1cccc(C(F)(F)F)c1 (centres undefined)	-1	1	-1	4	-13
COc1ccc(CNc2oc(/C=C/c3cc(OC)c(OC)c(OC)c3)nc2C#N)cc1	40*	1	4	1	4
O=S(=O)(c1ccc(Cl)cc1)N1CCCCCC1	0	-1	0	-1	4
COC(=O)c1cc2c(C)c(C)c3ccccn3c-2c1C(=O)OC	8	-3	4	3	-5
O=C(Nc1ccc(-c2cn3ccccc3n2)cc1)c1cccs1	0	-7	0	1	-13
CC1Nc2ccccc2C(=O)N1NS(C)(=O)=O (centres undefined)	1	4	0	33*	10
Cc1ccc(SCC(=O)Nc2cc([N+](=O)[O-])ccc2O)cc1	30*	-10	3	-5	-26
O=C1CN(C(=O)COC(=O)c2cccc(OCc3ccccc3)c2)c2ccccc2N1	7	4	1	4	-89*
COc1ccc(CCC(=O)OCC(=O)Nc2ccccc2)cc1	4	-11	-1	-6	-9
O=C(Cc1ccc2c(c1)OCCO2)N1CCN(S(=O)(=O)c2cccs2)CC1	15	-12	0	-3	-35*
Cc1cc(C)c(C#N)c(SCc2nnc(-c3ccccc3[N+](=O)[O-])o2)n1	38*	4	0	-3	-4
COc1cc(CCC(=O)OCC(=O)Nc2ccccc2C#N)cc(OC)c1OC	11	1	0	34*	6
CS(=O)(=O)c1sc(C#N)c2c1C(=O)CC(c1ccccc1)C2 (centres undefined)	2	-12	4	-18	-72*
O=C(O)c1ccc(S(=O)(=O)c2ccc3c(c2)C(=O)N(NC(=O)c2ccc(O)cc2)C3=O)cc1	0	-3	0	8	10
Cc1ccc(-c2csc(N(CCCN(C)C)C(=O)c3ccco3)n2)cc1	1	0	0	4	-1
COc1ccc2oc(=O)c(-c3csc(/C(C#N)=C/c4ccc(F)cc4)n3)cc2c1	-1	1	1	2	-31*
Cc1cccc(-c2noc(-c3ccc4c(c3)OCO4)n2)c1	10	-2	0	-4	-45*
S=C1NC2=C(CCCC2=C2SCCS2)C(c2ccccc2)N1 (centres undefined)	2	-2	0	37*	8
COc1cc(NC(=O)c2ccc(F)cc2)ccc1NC(=O)c1cc2ccccc2o1	1	-9	0	6	-33*
COc1cc(OC)c2c(-c3ccccc3)cc(=O)oc2c1C(CCN1CCN(c2ccccc2)CC1)c1ccc(N(C)C)cc1 (centres undefined)	4	-8	0	4	-32*
O=c1cc(-c2ccccc2)[nH]n1-c1nc2ccccc2s1	0	-8	0	-22	-36*
CCOc1ccc(C(=O)CCC(=O)Nc2ccc(C)c(S(=O)(=O)N3CCCCC3)c2)cc1	3	-3	-1	14	2
Cc1ccccc1OCC(O)CN1CCN(CC(O)COc2ccccc2C)CC1 (centres undefined)	54*	-12	0	-2	3
SMILES	D1 agonist	D1 PAM	TRHR agonist	TRHR enhancer	D1 antagonist
CCN1/C(=C/c2ccc3cc(C)ccc3[n+]2CC)Sc2ccccc21	15	-8	50*	25	-9
O=C(NCCOC(=O)c1ccncc1)c1ccccc1	4	-4	-1	-1	3
Cc1cccc(C)c1NC(=O)N1CCN(c2nc3ccccc3s2)CC1	8	-5	-1	-4	-1
CCOc1c(OC(C)=O)ccc(/C=C/c2ccc3cccc(OC(C)=O)c3n2)c1[N+](=O)[O-]	2	-8	0	-7	-25
COc1cc(/C=C2\S/C(=N/S(=O)(=O)c3ccc(C)cc3)NC2=O)c([N+](=O)[O-])cc1OC	1	1	0	2	3
O=C(Nc1ccc(Cl)c(Cl)c1)Nc1ccon1	26	-3	2	18	-23
O=C(Nc1nnc(SCc2ccccc2F)s1)c1ccco1	3	-7	0	2	-82*
COc1ccc(O)c(C(=O)c2cnn(C(=O)c3cc(C)oc3C)c2)c1	2	-9	0	-5	-46*
Cc1ccc(C)c(N2CCN(C(=O)c3ccc4c(=O)n(CCc5ccccc5)c(=O)[nH]c4c3)CC2)c1	-1	4	0	-1	-30*
CC1Sc2ccc(S(=O)(=O)N3CCC(C(=O)NCC(C)c4ccccc4)CC3)cc2NC1=O (centres undefined)	2	-22	0	-8	-76*
COc1ccc(N2CCN(CC(O)COc3ccc(F)cc3)CC2)cc1 (centres undefined)	12	-22	0	11	-66*
CCN(c1ccc(Cl)cc1)S(=O)(=O)c1nnc(NC(=O)c2ccccc2C)s1	8	-2	0	0	-6
CCOC(=O)c1c(NC(=O)CSc2ncccn2)sc2c1CCN(Cc1ccccc1)C2	7	-11	2	-4	-78*
CC1CC(C)CN(CCOCCSc2ccccc2)C1 (centres undefined)	14	-13	0	-5	-38*
CCOC(=O)C1=CN(CC2CCCO2)C=C(C(=O)OCC)C1c1ccccc1C(F)(F)F (centres undefined)	3	5	-1	3	6
COc1ccc(S(=O)(=O)c2nnn(-c3ccc(C(C)C)cc3)c2C)cc1	9	-4	0	-1	-16
COc1cc(OC)cc(-c2cc3nc(C)c(CCC(=O)Nc4ccc(F)c(Cl)c4)c(C)n3n2)c1	2	-2	0	-2	-9
COC(=O)CN1C(=O)[C@H]2[C@@H](/C=C/c3ccccc3)N3C(=O)CN(Cc4ccccc4)C(=O)[C@@]3(C)[C@H]2C1=O	-1	-7	0	-4	3
COc1cccc(CNC(=O)c2ccc3c(c2)c(C)c(C)n3Cc2ccccc2)c1	2	-7	0	-7	-33*
O=C(c1ccccc1)N1CCC(CC2CC(c3cccc(Br)c3)=NO2)(C(=O)NCC2CCCCC2)CC1 (centres undefined)	2	-9	-1	-5	-53*
COc1ccccc1N1CCN(C(=O)Cn2ncc3c2-c2cc(C)ccc2OC3)CC1	4	-4	0	3	16
COc1ccc(N2CCN(C(=O)c3ccc4c(c3)N(Cc3cc(C)ccc3C)C(=O)c3ccccc3S4=O)CC2)cc1 (centres undefined)	0	-2	0	2	-5
CCC(C)NC(=O)CSc1nc2cc3c(cc2c(=O)n1Cc1ccc(C(=O)NCCc2ccc(OC)c(OC)c2)cc1)OCO3 (centres undefined)	2	-3	-1	2	-3
N#CC1(NC(=O)COC(=O)c2cc(O)c3ccccc3c2O)CCCCC1	10	-3	0	13	-40*
Cc1ccc(-c2nn(-c3ccccc3)cc2C2CC(c3cccs3)=NN2C(=O)CCCC(=O)O)cc1 (centres undefined)	1	-7	0	-2	-7
Cc1ccc(NC(=O)CSCC(=O)Nc2ccc(N3CCOCC3)cc2N2CCOCC2)cc1	4	2	-1	3	2
COc1ccc(OC)c(S(=O)(=O)N(C)CC(=O)Nc2ccccc2OC)c1	2	-9	0	4	-82*
